Hits are enriched below; roughly 2.4% of the tested compounds scored in any of these assays.
POLI inh: inhibitors of human DNA polymerase iota; actives 1% (n = 390,000); Pol iota fluorescent replication assay, 10 min; Potency, µM (titrated, usually from 115 µM), hits mostly inhibitors; AID 588590
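Pol iota at 10 nM preincubated 15 min with compounds at room temperature; reaction started with fluorescent substrate, 50 nM final. Fluorescence read kinetically at 0 and 10 min; buffer-only wells as negative control.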
Pol kappa inh-1: inhibitors of human DNA polymerase kappa. purified Pol kappa, fluorescent DNA synthesis assay, 10 min. Potency, µM (titrated, usually from 107 µM), most hits filed as inhibitors. actives 0.53% (n = 400,000). AID 588579
Target sequence (Q9UBT6 whole entry, looked up): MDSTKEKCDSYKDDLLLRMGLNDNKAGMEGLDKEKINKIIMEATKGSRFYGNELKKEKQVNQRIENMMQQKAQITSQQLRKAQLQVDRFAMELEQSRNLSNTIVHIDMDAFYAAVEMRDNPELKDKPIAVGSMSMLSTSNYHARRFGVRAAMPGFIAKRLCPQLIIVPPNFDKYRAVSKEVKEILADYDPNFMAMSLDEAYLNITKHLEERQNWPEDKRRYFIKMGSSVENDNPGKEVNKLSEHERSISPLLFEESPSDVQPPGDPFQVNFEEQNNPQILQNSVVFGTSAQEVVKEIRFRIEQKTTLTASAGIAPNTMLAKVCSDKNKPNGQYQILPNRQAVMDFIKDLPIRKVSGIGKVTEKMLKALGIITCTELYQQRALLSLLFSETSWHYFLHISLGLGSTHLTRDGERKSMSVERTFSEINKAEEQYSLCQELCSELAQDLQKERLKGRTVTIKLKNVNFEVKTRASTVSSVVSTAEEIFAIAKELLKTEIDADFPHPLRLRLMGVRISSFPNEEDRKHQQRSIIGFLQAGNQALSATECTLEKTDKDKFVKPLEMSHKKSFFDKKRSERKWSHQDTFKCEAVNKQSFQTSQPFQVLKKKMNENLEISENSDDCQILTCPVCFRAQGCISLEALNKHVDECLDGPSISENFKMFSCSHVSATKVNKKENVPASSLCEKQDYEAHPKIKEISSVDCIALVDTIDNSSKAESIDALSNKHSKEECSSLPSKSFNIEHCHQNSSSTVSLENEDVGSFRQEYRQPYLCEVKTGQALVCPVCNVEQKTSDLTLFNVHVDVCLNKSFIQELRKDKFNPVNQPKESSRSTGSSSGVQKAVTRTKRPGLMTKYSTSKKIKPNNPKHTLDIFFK
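Pol kappa 10 nM + cpd, 15 min RT; start w/ substrate 50 nM final; fluorescence kinetic read, 0 and 10 min. Neg ctrl: buffer, no enzyme.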
Pol eta inh-1: DNA polymerase eta (human) inhibition. recombinant Pol eta, fluorescent DNA replication assay. Potency, µM (titrated, usually from 114 µM), most hits filed as inhibitors. actives 1.2% (n = 390,000). AID 588591
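Pol eta at 10 nM preincubated with compounds 15 min at room temperature; reaction started with fluorescent substrate (50 nM final) and read kinetically at 0 and 10 min.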
L3MBTL1 inh-1: blocks human L3MBTL1 | Q9Y468 | AlphaScreen L3MBTL1–H3K9me1 peptide binding | Potency, µM (top dose mostly 57.1 µM), actives largely listed as inhibitors | actives 0.66% (n = 230,000) | AID 485360; further: nearly all actives have a fitted effect of over 60% in size
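L3MBTL1 (50 nM) pre-complexed 30 min with biotinylated H3(1-15)K9me1 peptide (75 nM), then compounds added for 30 min at room temperature; AlphaScreen streptavidin donor/nickel chelate acceptor beads (10 ug/mL final) read after 30 min dark incubation.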
Pol beta inh: inhibitors of human DNA polymerase beta; Pol beta primer extension/strand displacement, fluorescence kinetic; Potency, µM (titrated, usually from 114 µM), most hits filed as inhibitors; actives 1.3% (n = 340,000)
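Homogeneous kinetic assay of primer extension and strand displacement by 10 nM Pol beta, preincubated 15 min at room temperature with compound before 50 nM substrate (final) was added. Read at 0 and 10 min; four-parameter Hill fit.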
L3MBTL1 inh-2: blocks human L3MBTL1 methyl-lysine binding; shares compounds with L3MBTL1 inh-1; L3MBTL1 methyl-lysine binding inhibition, biochemical qHTS; Potency, µM, usual class: inhibitors; actives 91% (n = 500); AID 540279; further: nearly all actives have a fitted effect of over 70% in size
L3MBTL1 ctr: AlphaScreen signal inhibition, L3MBTL1 hit counter-screen | Potency, µM (titrated, usually from 57.1 µM), hits mostly inhibitors | AlphaScreen counterscreen, signal inhibition | 500 tested, under 10 active | shares compounds with L3MBTL1 inh-1
PGK validate: TbPGK inhibition, hit validation. shares compounds with Pol kappa inh-1. TbPGK coupled GAPDH assay, Kinase-Glo luminescence. Potency, µM (doses to about 57.5 µM), actives largely listed as inhibitors. actives 79% (n = 500). AID 686980; further: nearly all actives have a fitted effect of over 65% in size
Pol iota confirm: Confirm cherry-picked inhibitors of human polymerase iota | Potency, µM, usual class: inhibitors | Pol iota primer extension, TAMRA/BHQ fluorescence | actives 77% (n = 1,500) | AID 720496 | shares compounds with Pol kappa inh-1
Pol kappa inh-2: confirmation of human DNA polymerase kappa inhibitors; shares compounds with Pol eta inh-1; purified Pol-kappa, fluorescent strand-displacement substrate; actives 76% (n = 920); Potency, µM, hits mostly inhibitors
Pol eta inh-2: confirmation of human DNA polymerase eta inhibitors; shares compounds with Pol eta inh-1; Potency, µM, hits mostly inhibitors; Pol eta primer extension, TAMRA/BHQ fluorescence, 10 min; actives 64% (n = 2,600); AID 720502
Numbers stand for hits; – = inactive; ? = inconclusive; · = no result given. The call rests on the fitted dose curve; in most records, active means well fitted curve in the direction sought with a large enough effect; inconclusive means small, poorly fitted or top-dose-only effect, or another doubt; inactive means no such curve, though single readings can be large; an effect the other way counts as inactive or inconclusive.

SMILES	POLI inh	Pol kappa inh-1	Pol eta inh-1	L3MBTL1 inh-1	Pol beta inh	L3MBTL1 inh-2	L3MBTL1 ctr	Pol iota confirm	Pol eta inh-2	others
CCCN1CNc2c(c(=O)[nH]c(=O)n2CCc2ccc(OC)c(OC)c2)C1	–	–	·	·	·	·	·	·	·
COc1ccc(OCC(=O)N/N=C\c2ccco2)cc1	–	–	–	–	–	·	·	·	·
CC(=O)/C=C/c1ccc2c(c1)S(=O)(=O)N(C1CCCC1)[C@H]2CC(C)=O	?	–	·	·	·	·	·	·	·
Nc1ccc(Nc2ccccc2)c(S(=O)(=O)O)c1	11.2µM	79.4µM	15.8µM	15.8µM	11.2µM	2.67	?	47.4	37.9	Pol kappa inh-2=8.44
COC(=O)c1ccccc1NC(=O)CCS(=O)(=O)c1ccc(Br)cc1	–	20µM	3.55µM	8.91µM	2.51µM	2.67	–	21.2	26.9	PGK validate=?;Pol kappa inh-2=15
COc1ccc2[nH]c(=O)cc(C(=O)O)c2c1	?	?	14.1µM	22.4µM	17.8µM	3.36	–	?	26.9	Pol kappa inh-2=10.6
CCCCC1(C)OC(=O)C(=Cc2ccc(-c3ccc(Cl)c(C(=O)O)c3)o2)C(=O)O1 (configuration not stated)	?	?	20µM	7.94µM	15.8µM	13.4	–	·	26.9
CN(C)Cc1ccccc1-c1cncnc1Nc1ccc(F)cc1	·	–	·	·	·	·	·	·	·
Cc1cccc(CNS(=O)(=O)c2ccc3[nH]c(=O)ccc3c2)c1	–	–	–	·	–	·	·	·	·
O=C(O)c1ccc2c3c(cccc13)C(=O)N(c1ccccc1)C2=O	28.2µM	89.1µM	17.8µM	12.6µM	20µM	2.67	–	?	23.9	Pol kappa inh-2=11.9
COc1ccc2cc(C#N)c(=O)oc2c1	·	–	·	·	·	·	·	·	·
CCN(CCC(=O)O)c1ccc(/C=C/c2ccnc3ccccc23)cc1	?	–	·	·	·	·	·	·	·
CCC(C)[C@H](N)C(=O)N[C@H]1CCC2C3CC=C4C[C@@H](O)CC[C@]4(C)C3CC[C@@]21C (some centres not stated)	·	·	–	·	·	·	·	·	·
CC(=O)c1ccc(NC(=O)c2ccc(NC(=O)c3ccco3)cc2)cc1	–	–	–	·	–	·	·	·	·
COc1ccccc1N(CC(=O)NCc1ccco1)S(=O)(=O)c1ccc(C)cc1	5.6µM	32µM	10µM	·	11µM	·	·	21	27	PGK validate=16µM;Pol kappa inh-2=11
COC(=O)C1CCN(C(=O)c2cc(-c3ccco3)nc3ccccc23)CC1	?	22.4µM	8.91µM	0.794µM	·	5.32	–	8.44	15.1	PGK validate=13µM;Pol kappa inh-2=9.47
Cn1c(=O)n(C)c2cc(N3CCOCC3)c(NC(=O)c3c(F)cccc3F)cc21	–	?	–	·	–	·	·	·	·
COc1ccc(NC(=O)C(=O)NCCc2csc(-c3ccc(Cl)cc3)n2)cc1	–	–	–	·	–	·	·	·	·
CC(=O)Nc1ccc2c(COC(=O)CC3Sc4ccccc4NC3=O)cc(=O)oc2c1 (configuration not stated)	?	35.5µM	20µM	25.1µM	7.94µM	8.44	–	59.7	47.8
CCc1ccc(C(=O)COC(=O)C(Cc2c[nH]c3ccccc23)NC(=O)c2ccc(CC)cc2)cc1 (configuration not stated)	–	–	–	·	–	·	·	·	·
CCOc1ccc(C(=O)C(CN2CCOCC2)c2ccccc2)cc1 (configuration not stated)	?	–	–	–	–	·	·	·	·
CCCC[N+](C)(C)CCC(=O)NC(C)(C)CS(=O)(=O)[O-]	?	–	12.6µM	20µM	20µM	21.2	–	·	75.7	PGK validate=?

Compound activity deposited in PubChem by National Center for Advancing Translational Sciences (NCATS).
